Drawing on PubChem BioAssay, this text covers growth inhibition, inhibition and outcome for 20 compounds.

Experiment [1] can be described thus: antimalarial activity against Dd2 strain (AID 2302;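 active = growth inhibition above 50% at the single 2 µM test dose, taken to imply half-maximal potency below 2 µM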;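 also: 0% = DMSO untreated growth and 100% = chloroquine plus artemisinin killed control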). The settings on record: P. falciparum Dd2 in RBCs, LDH growth readout, 72 h; at 2 µM; active compounds read high.
Experiment [2] in a line: HepG2 cytotoxicity, primary screen, cytotoxicity control for P. falciparum antimalarial project, cell-based, ATP luminescence (AID 2303;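 active = inhibition above 50%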;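 also: 0% = DMSO wells and 100% = digitonin-killed cells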). As to conditions: HepG2 viability, 24-48 h, at 10 µM, active compounds read high.
Experiment [3] addresses L-lactate dehydrogenase (Plasmodium falciparum (isolate CDC / Honduras)) (UniProt Q27743). Briefly: PfLDH activity inhibition – cell lysate, 3D7 strain, counter-screen for P. falciparum growth inhibition project (AID 2304).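 Also: 0% = vehicle and 100% = reference inhibitor.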 As to conditions: P. falciparum 3D7 crude extract, LDH APAD/NBT absorbance; at 2 µM; active compounds read high.
Experiment [4] can be described thus: inhibition of 3D7 malaria parasite growth – strain 3D7 (AID 2306).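 Also: 0% = DMSO wells and 100% = chloroquine plus artemisinin control wells.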 The settings on record: P. falciparum 3D7 erythrocytic growth, LDH absorbance, 72 h; at 2 µM; active compounds read high.
For experiment [5], the target named is Calcium-dependent protein kinase 1 (Plasmodium falciparum (isolate 3D7)) (UniProt P62344). Briefly: PfCDPK1 kinase inhibitors, biochemical, TCAMS library (AID 1159585; cut-off not given, nearly all actives have IC50 up to about 0.98 µM;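 also: inhibitors leave more ATP so luminescence rises with inhibition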). The settings on record: recombinant PfCDPK1, Kinase-Glo ATP depletion luminescence.
Sequence of Calcium-dependent protein kinase 1 (Plasmodium falciparum (isolate 3D7)) (P62344 whole entry, looked up): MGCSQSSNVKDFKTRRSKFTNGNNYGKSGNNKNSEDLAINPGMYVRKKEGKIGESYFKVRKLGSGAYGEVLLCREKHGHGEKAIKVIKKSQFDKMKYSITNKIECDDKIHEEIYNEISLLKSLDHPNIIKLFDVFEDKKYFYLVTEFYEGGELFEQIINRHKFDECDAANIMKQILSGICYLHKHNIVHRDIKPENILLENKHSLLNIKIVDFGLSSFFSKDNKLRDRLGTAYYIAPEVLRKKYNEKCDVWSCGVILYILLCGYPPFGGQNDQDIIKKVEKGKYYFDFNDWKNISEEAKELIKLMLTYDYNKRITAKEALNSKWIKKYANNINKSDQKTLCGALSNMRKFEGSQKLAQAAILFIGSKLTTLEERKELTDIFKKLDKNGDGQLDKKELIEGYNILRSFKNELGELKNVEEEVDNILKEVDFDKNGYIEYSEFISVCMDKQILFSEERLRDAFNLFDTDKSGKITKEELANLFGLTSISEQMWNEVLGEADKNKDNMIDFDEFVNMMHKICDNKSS
For experiment [6], the target named is Plasmodium falciparum protein kinase 6 (PK6, PF3D7_1337100) (UniProt Q8IDW1). The experiment is described as follows: PfPK6 kinase inhibitors, biochemical, TCAMS library (AID 1159586). The settings on record: recombinant PfPK6, Kinase-Glo ATP depletion luminescence.
Sequence of Plasmodium falciparum protein kinase 6 (PK6, PF3D7_1337100) (Q8IDW1 1-305): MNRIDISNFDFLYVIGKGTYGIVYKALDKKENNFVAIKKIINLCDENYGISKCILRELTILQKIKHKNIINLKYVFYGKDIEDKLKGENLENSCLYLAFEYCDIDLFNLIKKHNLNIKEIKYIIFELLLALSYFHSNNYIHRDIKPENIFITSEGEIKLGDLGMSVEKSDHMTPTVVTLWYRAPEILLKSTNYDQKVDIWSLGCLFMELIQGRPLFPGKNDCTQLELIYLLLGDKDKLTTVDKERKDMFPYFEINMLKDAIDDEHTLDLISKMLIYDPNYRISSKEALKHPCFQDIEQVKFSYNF
The target of experiment [7] is Protein kinase 7 (PK7), Plasmodium falciparum 3D7 (PF3D7_0213400) (UniProt Q7YTF7). The experiment is described as follows: inhibition of Plasmodium PK7 catalytic activity – biochemical, TCAMS antimalarial set, Kinase-Glo luminescence (AID 1159587). As to conditions: recombinant PfPK7, Kinase-Glo ATP depletion luminescence.
Sequence of Protein kinase 7 (PK7), Plasmodium falciparum 3D7 (PF3D7_0213400) (Q7YTF7 1-343): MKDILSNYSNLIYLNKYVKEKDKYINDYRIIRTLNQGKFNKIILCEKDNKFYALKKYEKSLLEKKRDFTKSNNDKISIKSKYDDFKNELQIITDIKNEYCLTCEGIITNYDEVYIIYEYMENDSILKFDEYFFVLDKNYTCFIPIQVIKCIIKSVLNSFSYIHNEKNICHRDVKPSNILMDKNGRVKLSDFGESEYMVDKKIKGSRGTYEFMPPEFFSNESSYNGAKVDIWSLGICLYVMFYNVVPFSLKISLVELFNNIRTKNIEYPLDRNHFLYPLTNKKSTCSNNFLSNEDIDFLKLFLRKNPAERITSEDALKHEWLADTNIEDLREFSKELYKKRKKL
Experiment [8] has as its target Calcium-dependent protein kinase 4 (Plasmodium falciparum (isolate 3D7)) (UniProt Q8IBS5). The experiment is described as follows: PfCDPK4 kinase inhibitors, biochemical, TCAMS library (AID 1159588; cut-off not given, nearly all actives have IC50 up to about 0.91 µM). The settings on record: recombinant PfCDPK4, Kinase-Glo ATP depletion luminescence.

Values without a mark were called inactive. For some of these results: Entries with a potency or affinity are not part of this list. Activity calls are given as the source filed them. Unless noted, no rule for the calls is given here.

Sequence of L-lactate dehydrogenase (Plasmodium falciparum (isolate CDC / Honduras)) (Q27743 whole entry, looked up): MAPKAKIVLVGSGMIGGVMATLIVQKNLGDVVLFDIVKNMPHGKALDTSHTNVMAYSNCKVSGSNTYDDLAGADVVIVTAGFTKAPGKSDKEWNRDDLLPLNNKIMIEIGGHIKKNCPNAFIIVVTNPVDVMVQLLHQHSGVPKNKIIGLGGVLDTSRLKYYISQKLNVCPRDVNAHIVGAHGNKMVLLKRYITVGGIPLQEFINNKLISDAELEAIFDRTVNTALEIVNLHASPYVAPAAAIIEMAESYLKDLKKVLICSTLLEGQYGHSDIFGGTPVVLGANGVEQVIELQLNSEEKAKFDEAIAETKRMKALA
Sequence of Calcium-dependent protein kinase 4 (Plasmodium falciparum (isolate 3D7)) (Q8IBS5 whole entry, looked up): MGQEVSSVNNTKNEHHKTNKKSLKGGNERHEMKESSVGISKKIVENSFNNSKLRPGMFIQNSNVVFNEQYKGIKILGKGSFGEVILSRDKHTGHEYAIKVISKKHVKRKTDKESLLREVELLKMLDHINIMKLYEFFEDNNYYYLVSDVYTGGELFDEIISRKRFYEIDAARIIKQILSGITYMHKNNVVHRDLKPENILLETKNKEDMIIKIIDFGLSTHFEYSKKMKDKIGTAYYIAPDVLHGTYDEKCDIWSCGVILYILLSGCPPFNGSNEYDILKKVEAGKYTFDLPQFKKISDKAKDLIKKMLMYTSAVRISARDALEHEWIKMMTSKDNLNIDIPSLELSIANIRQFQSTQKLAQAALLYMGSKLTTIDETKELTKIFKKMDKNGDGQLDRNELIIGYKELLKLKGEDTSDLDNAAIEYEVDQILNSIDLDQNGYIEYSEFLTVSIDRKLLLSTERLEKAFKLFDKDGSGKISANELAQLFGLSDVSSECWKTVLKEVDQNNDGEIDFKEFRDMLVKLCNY

On to `CCCCCCCc1c2c(C)c(C(=O)OCC)nc-2cc2n1CC(C)=C2C`, for which the growth inhibition in experiment [1] is 10%; in experiment [4] it was 89% (active). For the same compound, the inhibition is 11% in experiment [2] and 1% in experiment [3]. The outcome in experiment [5], in experiment [6], in experiment [7] and in experiment [8] was inactive.

For `CCCNCc1ccc(-c2ccc(CN(CCOC)C(=O)c3ccc([N+](=O)[O-])c(C)c3)cc2)nc1`, the growth inhibition was 23% in experiment [1] and 97% (active) in experiment [4]. In addition, the inhibition is 2% in experiment [2] and 1% in experiment [3]. The result in experiment [5], in experiment [6], in experiment [7] and in experiment [8] was inactive.

Consider `COc1ccc2ncc(F)c(CCN3CCC(NCc4cc(OC)c5c(c4)OCCO5)CC3)c2n1`, for which the results for the growth inhibition in experiment [1] and in experiment [4] were 53% (active) and 101% (active), respectively. Also, the inhibition in experiment [2] is -2%; in experiment [3], -3%. The outcome in experiment [5], in experiment [6], in experiment [7] and in experiment [8] was inactive.

Regarding `CCN(CC)CCN(Cc1ccc(-c2ccc(C(F)(F)F)cc2)cc1)C(=O)Cn1c(CCc2cccc(F)c2F)cc(=O)cc1-c1ccccc1`, the growth inhibition was 64% (active) in experiment [1] and 94% (active) in experiment [4]. The inhibition in experiment [2] was 33%; in experiment [3], -2%. Besides, the outcome in experiment [5], in experiment [6], in experiment [7] and in experiment [8] was inactive.

On to `Cc1ccc(-c2noc(COc3ccccc3C(=O)NC3CCCC3)n2)cc1`, for which the growth inhibition in experiment [1] was 92% (active); in experiment [4], 89% (active). Moreover, the inhibition was 9% in experiment [2] and -4% in experiment [3]. Besides, the outcome in experiment [5], in experiment [6], in experiment [7] and in experiment [8] was inactive.

`COc1cc2nc(N3CCC(CNC(=O)c4ccc(-c5ccc(O)cc5)cc4)CC3)nc(N)c2cc1OC`: the growth inhibition was 78% (active) in experiment [1] and 102% (active) in experiment [4]. The inhibition in experiment [2] is 34%; in experiment [3], -2%. Moreover, the result in experiment [5], in experiment [6], in experiment [7] and in experiment [8] was inactive.

`Cc1cccc(-c2cccc3c(NC(=O)N4CCc5cc6nccc(N7CCN8CCC[C@H]8C7)c6cc54)cccc23)n1`: the figures for the growth inhibition in experiment [1] and in experiment [4] were 68% (active) and 94% (active), respectively. The inhibition in experiment [2] is 14%; in experiment [3], -6%. Moreover, the outcome in experiment [5], in experiment [6], in experiment [7] and in experiment [8] was inactive.

For `Cc1ccccc1-c1cc(=O)c2cc(NC(=O)c3cccs3)ccc2o1`, the results for the growth inhibition in experiment [1] and in experiment [4] were 95% (active) and 96% (active), respectively. In addition, the inhibition is 22% in experiment [2] and -4% in experiment [3]. Also, the outcome in experiment [5], in experiment [6], in experiment [7] and in experiment [8] was inactive.

Consider `NC(=O)COc1c(C2CCN(CCN3CCC(CNC(=O)c4ccc(-c5ccc(C(F)(F)F)cc5)cc4)CC3)CC2)ccc2c1CCCC2`, for which the figures for the growth inhibition in experiment [1] and in experiment [4] were 68% (active) and 87% (active), respectively. The inhibition in experiment [2] was 32%; in experiment [3], -1%. For the same compound, the outcome in experiment [5], in experiment [6], in experiment [7] and in experiment [8] was inactive.

For `CCOc1c(CNCCCNc2nc3ccccc3[nH]2)cc(I)cc1OC`, the growth inhibition in experiment [1] was 4%; in experiment [4] it was 100% (active). Besides, the figures for the inhibition in experiment [2] and in experiment [3] were 42% and 1%, respectively. Also, the result in experiment [5], in experiment [6], in experiment [7] and in experiment [8] was inactive.

In the case of `COc1cccc(C2CCN(CCN3CCC(NC(=O)c4ccc(-c5ccc(C(F)(F)F)cc5)cc4)CC3)CC2)c1`, the growth inhibition in experiment [1] and in experiment [4] was 99% (active) throughout. Besides, the results for the inhibition in experiment [2] and in experiment [3] were 46% and -7%, respectively. Also, the outcome in experiment [5], in experiment [6], in experiment [7] and in experiment [8] was inactive.

Turning to `Cc1cc(NC(=O)NCCN2CCC(NC(=O)c3ccc(F)cc3)CC2)c2ccccc2n1`, the growth inhibition was 76% (active) in experiment [1] and 99% (active) in experiment [4]. The inhibition is -6% in experiment [2] and -2% in experiment [3]. In addition, the outcome in experiment [5], in experiment [6], in experiment [7] and in experiment [8] was inactive.

With `Cc1cc(N(C)C2CCN(CC3CCCCC3)C2)nc(Nc2ccc(Br)cc2)n1` (stereo not given), the growth inhibition was 38% in experiment [1] and 98% (active) in experiment [4]. Besides, the values for the inhibition in experiment [2] and in experiment [3] were 14% and -1%, respectively. In addition, the outcome in experiment [5], in experiment [6], in experiment [7] and in experiment [8] was inactive.

As for `NC1CCCN(Cc2cccc(-c3ccc(-c4nc5ccc(F)cc5[nH]4)cc3)c2)C1` (stereo not given), the growth inhibition in experiment [1] was 99% (active); in experiment [4], 101% (active). Further, the inhibition was 40% in experiment [2] and -3% in experiment [3]. Besides, the result in experiment [5], in experiment [6], in experiment [7] and in experiment [8] was inactive.

In the case of `COc1cccc(Nc2nc(Nc3cccc(C#N)c3)cc(C(F)(F)F)n2)c1`, the growth inhibition in experiment [1] was 45%; in experiment [4], 99% (active). The inhibition in experiment [2] was 15%; in experiment [3], 3%. In addition, the outcome in experiment [5], in experiment [6], in experiment [7] and in experiment [8] was inactive.

For the compound `O=C(Nc1ccccc1)N(Cc1cccc(-c2ccc(CNCc3ccc4c(c3)OCO4)cc2)c1)C1CCN(Cc2ccccc2)CC1`, the growth inhibition is 82% (active) in experiment [1] and 102% (active) in experiment [4]. Besides, the values for the inhibition in experiment [2] and in experiment [3] were 27% and 7%, respectively. Also, the result in experiment [5], in experiment [6], in experiment [7] and in experiment [8] was inactive.

With `CCCCc1cc(=O)oc2cc(C)cc(OCc3ccccc3F)c12`, the growth inhibition in experiment [1] was 78% (active); in experiment [4], 92% (active). In addition, the inhibition was 8% in experiment [2] and -1% in experiment [3]. For the same compound, the result in experiment [5], in experiment [6], in experiment [7] and in experiment [8] was inactive.

As to `CN1CCN(c2cc(-c3ccncc3)nc(-c3cccnc3)n2)CC1`, the values for the growth inhibition in experiment [1] and in experiment [4] were 98% (active) and 101% (active), respectively. In addition, the inhibition in experiment [2] was 13%; in experiment [3], 3%. For the same compound, the result in experiment [5], in experiment [6], in experiment [7] and in experiment [8] was inactive.

With `Nc1ccc(-c2csc(Nc3ccncc3)n2)cc1`, the figures for the growth inhibition in experiment [1] and in experiment [4] were 50% (active) and 95% (active), respectively. Besides, the inhibition in experiment [2] was 12%; in experiment [3] it was -3%. Also, the result in experiment [5], in experiment [6], in experiment [7] and in experiment [8] was inactive.

For the compound `COc1ccccc1CCNc1nc(C)cc(NCCC(=O)NCCOc2ccccc2)n1`, the growth inhibition was 14% in experiment [1] and 85% (active) in experiment [4]. For the same compound, the inhibition in experiment [2] was 11%; in experiment [3] it was -3%. The outcome in experiment [5], in experiment [6], in experiment [7] and in experiment [8] was inactive.
